# High-throughput results: PubChem, several laboratories
# In the library only some 2.7% were active in any assay of this set; here they are far more common.
# CF NFkB inh: cystic fibrosis NF-kB activation inhibition | KKLEB NF-kB-GFP reporter, PAF-induced, GFP fluorescence overnight | inhibition, % at 5 µM | hit rate 0.86% among 360,000;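 active means at least 50% inhibition at 5 µM, scaled per plate between neutral and stimulator controls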;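 further: PAF is a Pseudomonas aeruginosa culture filtrate used as stimulus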
# Shn3 3UTR inh: reduces Shn3 3'UTR luciferase signal in osteoblasts; AID 588674; inhibition, % at 12.5 µM; hit rate 0.52% among 360,000; Clone20 osteoblast Shn3 3'UTR firefly luciferase, 24 h;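 active means mean inhibition of at least 75% with every replicate also reaching 75%; inconclusive means mean inhibition at least 75% but some replicate below; inactive means mean inhibition below 75%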
# KKLEB cytotox: reduces viability of KKLEB cystic fibrosis airway cells. KKLEB CF airway cells viability, ATPlite luminescence, overnight; hits give low values; cells stimulated with P. aeruginosa culture filtrate. activity change (cytotoxicity), % at 5 µM. hit rate 0.36% among 360,000. AID 602141;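 active means corrected activity change at or below -50% at 5 µM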
# HIF-2a block: HIF-2a inhibition | AID 624352 | 786-0 RCC cells HIF-2a reporter, luciferase luminescence, overnight | inhibition, % at 18.8 µM | hit rate 0.72% among 360,000;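 active means inhibition of the luminescence signal of 40% or more relative to plate controls, in a single-dose primary screen at 18.75 µM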
# Peg3 prom inh: inhibitors of Peg3 promoter; HeLa PEG-Prom luciferase reporter, luminescence, overnight; inhibition, % at 20 µM; hit rate 1.7% among 360,000;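 active means inhibition of at least 50% at 20 µM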
# TRPM1 prom inh: inhibitors of MITF-driven TRPM1 promoter in melanoma cells; SK-MEL-5 TRPM1 promoter luciferase, 24 h; hit rate 0.83% among 330,000; inhibition, % at 12.5 µM;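 active means mean inhibition across replicates of 60% or more, whatever share of single replicates reaches that level; inconclusive means some that reach 60%, reason not given; inactive means mean inhibition across replicates below 60%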
# Hits are given with their value; 0 = inactive; ? = inconclusive; - = no result given; ! = not active in a repeat.
SMILES,CF NFkB inh,Shn3 3UTR inh,KKLEB cytotox,HIF-2a block,Peg3 prom inh,TRPM1 prom inh
O=C(CNC(=O)c1ccccc1)N/N=C/c1cccs1,0,0,0,0,0,0
CN(C)CCNc1cccc2sc3ccc(O)cc3c(=O)c12,0,0,0,43,99,-
Cc1cc(CSc2ccccc2)ccc1NC(=O)c1ccc(Cl)c([N+](=O)[O-])c1,0,0,0,0,64,0
CN(CC(=O)Nc1cccc(F)c1)C(=O)c1cc(-c2cccs2)nn1-c1ccccc1,0,0,0,0,56,0
O=C1NC(=Nc2ccc(Cl)cc2)/C(=C/c2ccco2)S1,0,0,0,0,62.9,0
CC1C/C(=C\c2cccnc2)C(=O)/C(=C/c2cccnc2)C1 (stereo unspecified),105,0,-96,93,107,97
CC(C)C[C@H](NC(=O)c1nc[nH]c1C(=O)NCCCCCNC(=O)OC(C)(C)C)C(=O)OCc1ccccc1,0,0,0,0,0,0
COc1ccccc1N1CCN(C(=O)C2CCCN(S(=O)(=O)c3ccc4c(c3)CCCN4C(C)=O)C2)CC1 (stereo unspecified),0,87,0,0,0,0
CC(=O)Nc1cccc(-c2cccc3nccn23)c1,0,0,0,0,0,-
COC(=O)C1=CN(c2ccc(OC)cc2)C(N)=C(C#N)C1c1ccc(OC)cc1 (stereo unspecified),-,-,-,0,-,-
COc1ccc(-c2nc3c(C)cc(Br)cn3c2Cc2cccc(F)c2)cc1OC,0,0,0,0,0,-
CC(C)n1c(=O)c2ccccc2n1S(C)(=O)=O,-,-,-,0,-,-
OC1(c2cccc(C(F)(F)F)c2)CCN(c2ncnc3c2[nH]c2ccc(F)cc23)CC1,0,89,0,0,105,0
Cc1ccc(OCC(=O)NNc2c3ccccc3nc3ccccc23)cc1,0,0,0,0,82.7,0
CN(Cc1ccccc1)Cc1cc(=O)oc2ccc3ccccc3c12,0,0,0,0,0,-
COc1ccc(NC(=O)CSc2ccccc2)c(OC)c1,0,0,0,0,0,0
COc1ccccc1-c1cc(C(=O)Nc2cc(C)n(Cc3ccc(Cl)cc3)n2)no1,60,0,-76,0,0,0
O=C1N(c2ccccc2C(F)(F)F)O[C@]1(c1ccccc1)C1CCCC1,0,0,0,0,77,0
CCOc1ccc(C(=O)C(CN2CCOCC2)c2ccccc2)cc1 (stereo unspecified),0,0,0,0,82,0
COc1ccc(C(C)(O)c2nc(-c3cccc(O)c3)cs2)cc1 (stereo unspecified),0,0,0,0,0,-
Fc1ccc2[nH]c3c(N4CCN(c5ccccc5)CC4)ncnc3c2c1,0,89,0,0,104,0
Cc1ccc(C(=O)Nc2ccc(CC(=O)O)cc2)o1,0,0,0,0,0,0
O=C(OCCC12CC3CC(CC(C3)C1)C2)c1ccc(NCc2cc(O)ccc2O)cc1,0,99.1,0,77.1,0,67.0
O=C1N=C2N(CCN3CCCCC3)c3ccccc3N2/C1=C\c1ccc([N+](=O)[O-])s1,0,0,0,0,0,0
CCCCCCN1CCN(C2CN(C3CCCCC3)S(=O)(=O)C2)CC1 (stereo unspecified),0,0,0,0,0,-
SMILES,CF NFkB inh,Shn3 3UTR inh,KKLEB cytotox,HIF-2a block,Peg3 prom inh,TRPM1 prom inh
Clc1ccc(CSc2nnc(-c3ccc4c(c3)OCO4)o2)cc1,0,0,0,0,0,0
C1CCC(C(CC2CCCCN2)C2CCCCC2)CC1 (stereo unspecified),0,?,0,0,104,81
CCOC(=O)C1CCN(C(=O)Nc2ccc3nccnc3c2)CC1,0,0,0,0,0,0
COC(=O)C[C@@H]1C=C[C@H](NC(=O)Nc2ccc(F)cc2)[C@@H](CO)O1,-,-,-,0,-,-
Cc1ccc(/C=C2/NC(=O)N(c3ccccc3)C2=O)o1,0,0,0,0,0,0
Cc1ccc(S(=O)(=O)/N=C2/C=C(C3C(=O)CC(C)(C)CC3=O)C(=O)c3ccccc32)cc1,0,0,0,0,0,0
O=C1OCC2=C1C(c1ccc(F)cc1)c1cc3c(cc1N2)OCCO3 (stereo unspecified),63,0,0,0,0,0
COc1ccc(-c2nc3c(C)cc(Br)cn3c2Cc2ccc(C)cc2)cc1OC,0,0,0,0,0,-
CC(=O)OCCCNc1cc(Sc2ccc(C)cc2)c2nonc2c1[N+](=O)[O-],0,95,0,0,0,0
O=S(=O)(Nc1cc(C(F)(F)F)ccc1N1CCOCC1)c1ccc2ccccc2c1,0,0,0,0,50,0
CC(Nc1nc(-c2ccncc2)nc2ccccc12)c1ccccc1 (stereo unspecified),0,0,0,0,0,0
C#Cc1ccc([C@@H]2C=C(C(=O)N3CCN(Cc4ccccc4)CC3)O[C@H](OCCCCO)C2)cc1,0,93,0,0,0,0
Nc1ccc(OC(=O)Nc2ccc(O)cc2)cc1,0,0,0,77,0,0
COC(=O)[C@@]12C[C@@H](CC(=O)NCC3CCCCC3)C(=O)N(Cc3ccco3)C1=CCC(C)(C)C2,-,-,-,0,-,-
O=C(Nc1ccc([N+](=O)[O-])cc1)c1nc[nH]c1C(=O)NC1CCCCC1,0,0,-51,0,0,0
COc1ccc(C(O)c2ncc(-c3ccc4ccccc4c3)[nH]2)cc1F (stereo unspecified),0,0,0,0,0,-
COC(=O)c1cc(=O)n(Cc2ccc(F)cc2)c(=NCc2ccc(F)cc2)s1,0,0,0,0,0,0
CCN1C(=O)CSc2ccc(C(=O)NC3CCCCC3)cc21,0,0,0,0,0,0
CCN1CCN(Cc2ccc(NC(=O)c3cc(NC(=O)c4cnnc5ccccc45)cc(OC)c3)cc2C(F)(F)F)CC1,0,0,0,0,100!,-
CC1C=CC=CC=CC=CC=CC=CC=CC(OC2OC(C)C(O)C(N)C2O)CC2OC(O)(CC(O)CC(O)C(O)CCC(O)CC(O)CC(=O)OC(C)C(C)C1O)CC(O)C2C(=O)O (stereo unspecified),55.2,0,0,0,0,0
COc1cc([C@@H]2C[C@H]3CN(c4ccccc4)C(=O)[C@]34CCCN24)cc(OC)c1OC,0,0,0,0,87,0
CCc1ccc(S(=O)(=O)/N=C2\C=C(Nc3cccc(C(=O)O)c3)C(=O)c3ccccc32)cc1,95.8,0,0,0,0,0
CCc1cc(-c2[nH]ncc2-c2ccc3c(c2)OCO3)c(O)cc1O,85,0,0,0,69,0
